Laboratory results taken from PubChem BioAssay (NCI).
This is part of a sample that, as a whole, favours compounds with a hit. Of some 83,000 tested, about 20% had one in any assay.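 In brief: 96-well plates, 48 h treatment, single concentration, percent growth endpoint.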 Values without a mark were called inactive. Activity calls are given as the source filed them. Rule for the calls: active = growth percent below 10; inactive = the rest.

Columns and labels:
Test in all cases: NCI-60 one-dose screen, 48 h (100 = growth as untreated, 0 = no growth, -100 = all killed)
Details in all cases: 10 µM
NCI-H226 lung = test system: NCI-H226 lung
NCI-H322M lung = test system: NCI-H322M lung
HOP-62 NSCLC = test system: HOP-62 NSCLC
NCI-H522 lung = test system: NCI-H522 lung
A549/ATCC NSCLC = test system: A549/ATCC NSCLC
786-0 renal = test system: 786-0 renal
COLO 205 colon = test system: COLO 205 colon
DU-145 prostate = test system: DU-145 prostate
NCI-H460 lung = test system: NCI-H460 lung

| SMILES | growth (NCI-H226 lung) | growth (NCI-H322M lung) | growth (HOP-62 NSCLC) | growth (NCI-H522 lung) | growth (A549/ATCC NSCLC) | growth (786-0 renal) | growth (COLO 205 colon) | growth (DU-145 prostate) | growth (NCI-H460 lung) |
| --- | --- | --- | --- | --- | --- | --- | --- | --- | --- |
| O=c1[nH]c2ccc(Cl)cc2c2ccccc12 | 85.1% | 42.5% | 72.2% | 109% | 79.5% | 49.5% | 86.5% | 78.2% | – |
| CCCCOC(=O)Oc1ccc(C(=O)Oc2ccc(OCC)cc2)cc1 | 92.7% | 98.6% | 113% | 82.7% | 85.6% | 96.7% | 118% | 97.7% | 106% |
| O=C(Nc1ccc(Cl)cc1)N1NC(c2ccc(Cl)cc2)C=C1c1ccccc1 (configuration not stated) | 109% | 90.8% | 93.4% | 98.4% | 89.9% | 92.1% | 99.3% | 102% | 105% |
| CCN1CCC(CCOC)(CN2c3ccccc3Sc3ccc(Cl)cc32)C1 (configuration not stated) | 73.9% | 65.7% | 58.3% | 65.1% | 61.1% | 48.7% | 40% | 69.5% | 24.1% |
| O=C1Nc2ccc(Cl)cc2/C1=C\c1c(-c2ccc(Cl)cc2)nc2sc(C3CC3)nn12 | 29.7% | – | -0.353% (active) | 42.9% | 56.4% | 31.8% | 71.9% | 59.2% | 51.4% |
| O=C(C[n+]1ccccc1)c1ccc2ccccc2c1 | 96.4% | 95.2% | 89.1% | 103% | 96.7% | 87.6% | 102% | 87.9% | 104% |
| COc1cc(-c2nc(Nc3nc4ccccc4s3)[nH]c(=O)c2C#N)cc(OC)c1O | 102% | 124% | 99.5% | 97.2% | 106% | 101% | 100% | 113% | 105% |
| CN1CCC2(CC1)NC(=O)c1c(c3ccc(Cl)c(Cl)c3n1C)C2C#N (configuration not stated) | 53.8% | 85.6% | 58% | 76.3% | 63.7% | 68.7% | 58% | 92.4% | 49% |
| O=C(CNC(=O)OCc1ccccc1)NCC(=O)Oc1ccc([N+](=O)[O-])cc1 | 99% | 107% | 107% | 89.6% | 23.6% | 103% | 99.2% | 111% | – |
| O=C1NC(=O)c2ncccc21 | 96.3% | 106% | 109% | 171% | 98.8% | 102% | 114% | 113% | 111% |
| FC(F)(F)c1ccc2nc(-c3nc(-c4ccccc4)n4ccccc34)[nH]c2c1 | 99.4% | 55% | 110% | 68.3% | 49.5% | 40.2% | 58.9% | 68.7% | 59.4% |
| COc1ccc(Cl)cc1C(=O)Nc1nc2ccc(Cl)cc2s1 | 89.2% | 85.6% | 89.4% | 99.4% | 76.7% | 75.8% | 82.8% | 94.9% | 93.7% |
| O=C1/C(=C\c2ccc(Cl)cc2)CN(C(=O)c2ccccc2)C/C1=C\c1ccc(Cl)cc1 | 10% | 74.5% | 23.2% | 40.6% | 22.2% | 7.43% (active) | 32.9% | 24.9% | 68.3% |
| CCN(CC)CCC(=O)Nc1cccc2c1C(=O)c1c(c(O)c3ccccc3c1O)C2=O | 29% | – | 47.9% | 46.4% | 33.7% | 4.91% (active) | 51.3% | 51.2% | 15.5% |
| O=C(Nc1ccc(Cl)c(Cl)c1)Nc1c(Oc2ccc(Cl)c(Cl)c2)ccc(Cl)c1S(=O)(=O)O | 66% | 50.8% | 49.4% | -1.66% (active) | 37% | 35% | -13.9% (active) | 21.1% | 9.02% (active) |
| Nc1c(C(=O)Nc2cccc(F)c2)sc2nc3c(cc12)C(=O)CCC3 | 64.6% | 58.8% | 69.3% | 5.31% (active) | 27.6% | 51.6% | -3.2% (active) | -12.7% (active) | 11.5% |

| SMILES | growth (NCI-H226 lung) | growth (NCI-H322M lung) | growth (HOP-62 NSCLC) | growth (NCI-H522 lung) | growth (A549/ATCC NSCLC) | growth (786-0 renal) | growth (COLO 205 colon) | growth (DU-145 prostate) | growth (NCI-H460 lung) |
| --- | --- | --- | --- | --- | --- | --- | --- | --- | --- |
| CCCCCCCCCCCCCCCCCC(=O)OCCCCCCC | 89.6% | 109% | 121% | 107% | 95.2% | 114% | 110% | 104% | – |
| Cc1ccc(NC(=O)Nc2c(Cl)cccc2Cl)cn1 | 140% | 119% | 107% | -10.6% (active) | 57.3% | 113% | 135% | 123% | 106% |
| CSc1nc(=O)n(Cc2ccc(F)cc2)c(=O)n1Cc1ccc(C)cc1 | 101% | – | 101% | 110% | 88.5% | 100% | 94.6% | 107% | 105% |
| Nc1ccc2c(c1)C1(CCC2)NC(=O)NC1=O (configuration not stated) | 92.1% | 103% | 101% | 98.6% | 99.5% | 100% | 105% | 114% | 103% |
| COc1ccc2c(c1)C(=O)c1c-2c(=O)n(CCCN(C)C)c2cc(OC)c(OC)cc12 | 70.5% | 80% | 51.4% | 56.5% | 56.3% | 71.8% | 100% | 26.9% | 10.9% |
| O=C1/C(=C\c2ccc(Cl)cc2)CN(C(=S)Nc2ccccc2)C/C1=C\c1ccc(Cl)cc1 | -70.1% (active) | -20.7% (active) | -55.4% (active) | -88.2% (active) | -21.4% (active) | -86% (active) | -86.1% (active) | -73.2% (active) | -70.8% (active) |
| COc1cc(NC(=O)CCSc2nc3ccc(Cl)cc3c(=O)n2Cc2ccccc2)cc(OC)c1OC | 31.1% | 83.1% | 57.2% | -9.19% (active) | 59.3% | 93.2% | 107% | 108% | 81.8% |
| COc1ccc(-c2cc(-c3ccc(N(C)C)cc3)c(C#N)c(N3CCCC3)n2)cc1 | 82.5% | 92.3% | 99.7% | 69.4% | 77.2% | 95.6% | 65.9% | 86.8% | 69.9% |
| N#CCCN1C/C(=C/c2ccc(Br)cc2)C(=O)/C(=C/c2ccc(Br)cc2)C1 | -77.6% (active) | -23.2% (active) | -59.4% (active) | -68.4% (active) | -37.6% (active) | -67.9% (active) | -93.9% (active) | -48.4% (active) | -55.2% (active) |
| CC(C)(C#N)Nc1ccccc1 | 95.8% | 124% | 108% | 94.1% | 96.9% | 101% | 109% | 118% | 109% |
| COc1cc2c(cc1OC)N(CCO)C1=C(C(=O)OC1)C2c1ccc(Cl)c(Cl)c1 (configuration not stated) | 103% | 95.2% | 98% | 77.4% | 98.6% | 93.5% | 116% | 109% | 104% |
| COc1ccc2c(c1)/C(=C\c1c[nH]c3ccc(OC)cc13)C(=O)N2 | 72.7% | 54.7% | 51% | 50.3% | 30.8% | 70.9% | 36.7% | 63.1% | 53.2% |
| CCCCC(CCCCCC(CCCC)NCc1ccc2c(c1)OCO2)NCc1ccc2c(c1)OCO2 (configuration not stated) | -77.9% (active) | -91.6% (active) | -98.9% (active) | -91.2% (active) | -99.2% (active) | -100% (active) | -97.5% (active) | -100% (active) | -98.4% (active) |
| COc1cc(C2CC(c3ccc(Nc4ccnc5cc(Cl)ccc45)cc3)=NN2c2ccc(Cl)cc2)cc(OC)c1OC (configuration not stated) | 82.9% | – | 46.8% | 9.33% (active) | 44.6% | 68.8% | 75.7% | 64% | 43.4% |
| Cc1ccc(C(=O)N2C/C(=C/c3ccc(F)cc3)C(=O)/C(=C/c3ccc(F)cc3)C2)cc1 | 86.9% | 90.6% | 96.4% | 67.7% | 94.5% | 91.6% | 111% | 101% | 101% |
